Growth inhibition data for ten compounds are collected here from PubChem BioAssay (NCI).

Compounds without any hit were thinned out: in the full panel of roughly 79,000, 15% have a hit. Unmarked numbers belong to inactive results. Calls of active or inactive are those of the source. Rule as the data show it: active = growth inhibition above about 70%; inactive = the rest.

The nature of experiment [1]: NCI Yeast Anticancer Drug Screen. Data for the rad50 strain (AID 155).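 Also: 0% = growth of vehicle-only cultures of the same strain.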 The following applies: S. cerevisiae rad50 strain growth inhibition, active compounds read high. In a few lines: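 Yeast carrying a defined DNA repair defect were exposed to test compounds, and growth was compared with vehicle-treated controls to give percent inhibition.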
Experiment [2] can be described thus: NCI Yeast Anticancer Drug Screen. Data for the mec2-1 strain (AID 157). The following applies: S. cerevisiae mec2-1 strain, active compounds read high. In a few lines: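 Readout is yeast growth inhibition, normalised to vehicle-treated controls, in the mec2-1 strain exposed to compound.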
Experiment [3] in a line: NCI Yeast Anticancer Drug Screen. Data for the sgs1 mgt1 strain (AID 161).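 Also: 0% = growth of cultures given vehicle only.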 The following applies: S. cerevisiae sgs1 mgt1 strain, active compounds read high. In outline:
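Compounds are added to genetically altered yeast, and growth is compared with cultures given vehicle alone to give percent inhibition.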

Experiment [4] in a line: NCI Yeast Anticancer Drug Screen. Data for the cln2 rad14 strain (AID 165).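 Also: 0% = growth equal to vehicle treated cultures.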 The conditions noted are these: S. cerevisiae cln2 rad14 strain, active compounds read high. In outline:
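Relative to vehicle controls, growth inhibition of compound-treated cln2 rad14 yeast was recorded.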

Experiment [5] can be described thus: NCI Yeast Anticancer Drug Screen. Data for the bub3 strain (AID 167). The following applies: S. cerevisiae bub3 mutant strain, active compounds read high. In outline: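 Compounds were applied to a genetically altered yeast strain carrying a cell-cycle control defect. Growth inhibition was scored against vehicle-treated controls.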
Experiment [6] in a line: NCI Yeast Anticancer Drug Screen. Data for the mlh1 rad18 strain (AID 175). The conditions noted are these: S. cerevisiae mlh1 rad18 strain growth inhibition, active compounds read high. In outline:
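Test agents were incubated with a yeast strain of defined genotype (DNA damage repair defect). Inhibition of growth was derived by comparison with vehicle-exposed cultures.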

The mark [7] stands for this setting: at 5.0 µM (retest, dose inferred, filed as 0.5).
The mark [8] stands for this setting: at 50.0 µM (retest, dose inferred, filed as 5.0).

As for `CSCSCC(CO)NC(=O)/C=C/c1c(C)[nH]c(=O)[nH]c1=O` (stereo not given), the growth inhibition in experiment [1] (setting [7]) is -2%; in experiment [1] (setting [8]) it was 0%; in experiment [1] (at 50.0 µM) it was 92.5% (active); in experiment [2] (setting [7]), 1%; in experiment [2] (setting [8]), 7%; in experiment [2] (at 50.0 µM) it was 94.2% (active). In addition, the growth inhibition in experiment [3] (setting [7]) was 1%; in experiment [3] (setting [8]), 4%; in experiment [3] (at 50.0 µM) it was 93.8% (active); in experiment [4] (setting [7]) it was -3%; in experiment [4] (setting [8]), -11%; in experiment [4] (at 50.0 µM), 92.2% (active). The growth inhibition in experiment [5] (setting [7]) was 3%; in experiment [5] (setting [8]), 21%; in experiment [5] (at 50.0 µM), 92.8% (active); in experiment [6] (setting [7]), 3%; in experiment [6] (setting [8]), 8%; in experiment [6] (at 50.0 µM), 92.9% (active).

`C=C1CC(Cn2cc(C)c(=O)[nH]c2=O)(c2ccc(Cl)cc2)OC1=O` (stereo not given): the growth inhibition in experiment [1] (setting [7]) is -7%; in experiment [1] (setting [8]), 82% (active); in experiment [1] (at 50.0 µM) it was 69.8%; in experiment [2] (setting [7]), -11%; in experiment [2] (setting [8]), 94% (active); in experiment [2] (at 50.0 µM) it was 73.1% (active). The growth inhibition in experiment [3] (setting [7]) is -27%; in experiment [3] (setting [8]), 85% (active); in experiment [3] (at 50.0 µM), 74.2% (active); in experiment [4] (setting [7]), 13%; in experiment [4] (setting [8]), 43%; in experiment [4] (at 50.0 µM), 65%. Besides, the growth inhibition was 8% in experiment [5] (setting [7]); 89% (active) in experiment [5] (setting [8]); 78.3% (active) in experiment [5] (at 50.0 µM); 7% in experiment [6] (setting [7]); 91% (active) in experiment [6] (setting [8]); 85.3% (active) in experiment [6] (at 50.0 µM).

In the case of `CN(C)C(=S)/N=c1\ssc(=S)n1C`, the growth inhibition was 2% in experiment [1] (setting [7]); 0% in experiment [1] (setting [8]); 86.7% (active) in experiment [1] (at 50.0 µM); 2% in experiment [2] (setting [7]); 4% in experiment [2] (setting [8]); 27.4% in experiment [2] (at 50.0 µM). Moreover, the growth inhibition is 2% in experiment [3] (setting [7]); -1% in experiment [3] (setting [8]); 90.7% (active) in experiment [3] (at 50.0 µM); 1% in experiment [4] (setting [7]); 4% in experiment [4] (setting [8]); 72.1% (active) in experiment [4] (at 50.0 µM). Also, the growth inhibition in experiment [5] (setting [7]) is -1%; in experiment [5] (setting [8]), -1%; in experiment [5] (at 50.0 µM), 87.8% (active); in experiment [6] (setting [7]) it was 0%; in experiment [6] (setting [8]), 6%; in experiment [6] (at 50.0 µM) it was 84.8% (active).

Take `Oc1ccc(-c2ccccc2)cc1Cl`: the growth inhibition in experiment [1] (setting [7]) was -1%; in experiment [1] (setting [8]) it was 98% (active); in experiment [1] (at 50.0 µM), 99.2% (active); in experiment [2] (setting [7]) it was -12%; in experiment [2] (setting [8]), 99% (active); in experiment [2] (at 50.0 µM), 99.7% (active). The growth inhibition in experiment [3] (setting [7]) is -3%; in experiment [3] (setting [8]), 99% (active); in experiment [3] (at 50.0 µM), 99.7% (active); in experiment [4] (setting [7]), -11%; in experiment [4] (setting [8]), 98% (active); in experiment [4] (at 50.0 µM), 97.5% (active). The growth inhibition in experiment [5] (setting [7]) is -23%; in experiment [5] (setting [8]) it was 98% (active); in experiment [5] (at 50.0 µM), 99.4% (active); in experiment [6] (setting [7]), -5%; in experiment [6] (setting [8]) it was 99% (active); in experiment [6] (at 50.0 µM), 99% (active).

`CCN(CC)C(=S)Nc1ccc(Cl)cc1`: the growth inhibition was -144% in experiment [1] (setting [7]); 67% in experiment [1] (setting [8]); 98.5% (active) in experiment [1] (at 50.0 µM); -50% in experiment [2] (setting [7]); 49% in experiment [2] (setting [8]); 97.7% (active) in experiment [2] (at 50.0 µM). In addition, the growth inhibition in experiment [3] (setting [7]) is -62%; in experiment [3] (setting [8]), 63%; in experiment [3] (at 50.0 µM), 97.1% (active); in experiment [4] (setting [7]), -85%; in experiment [4] (setting [8]), 40%; in experiment [4] (at 50.0 µM), 98.5% (active). For the same compound, the growth inhibition was -65% in experiment [5] (setting [7]); 45% in experiment [5] (setting [8]); 95.2% (active) in experiment [5] (at 50.0 µM); -122% in experiment [6] (setting [7]); 74% (active) in experiment [6] (setting [8]); 97.4% (active) in experiment [6] (at 50.0 µM).

Regarding `CC(CN(C)C)C(=O)/C=C/c1ccc(C(C)C)cc1` (stereo not given), the growth inhibition in experiment [1] (setting [7]) is 3%; in experiment [1] (setting [8]) it was 89% (active); in experiment [1] (at 50.0 µM), 93.2% (active); in experiment [2] (setting [7]), 6%; in experiment [2] (setting [8]), 75% (active); in experiment [2] (at 50.0 µM), 37.3%. Further, the growth inhibition was 9% in experiment [3] (setting [7]); 93% (active) in experiment [3] (setting [8]); 97.2% (active) in experiment [3] (at 50.0 µM); 11% in experiment [4] (setting [7]); 26% in experiment [4] (setting [8]); 25.8% in experiment [4] (at 50.0 µM). The growth inhibition in experiment [5] (setting [7]) is 0%; in experiment [5] (setting [8]), 81% (active); in experiment [5] (at 50.0 µM), 69%; in experiment [6] (setting [7]) it was -1%; in experiment [6] (setting [8]) it was 94% (active); in experiment [6] (at 50.0 µM), 91.4% (active).

With `O=C(CC1Sc2ccccc2NC1=O)Nc1ccc([N+](=O)[O-])cc1[N+](=O)[O-]` (stereo not given), the growth inhibition is 30% in experiment [1] (setting [7]); 81% (active) in experiment [1] (setting [8]); 88% (active) in experiment [1] (at 50.0 µM); 25% in experiment [2] (setting [7]); 89% (active) in experiment [2] (setting [8]); 93.3% (active) in experiment [2] (at 50.0 µM). In addition, the growth inhibition in experiment [3] (setting [7]) was 51%; in experiment [3] (setting [8]) it was 98% (active); in experiment [3] (at 50.0 µM), 81.8% (active); in experiment [4] (setting [7]), 34%; in experiment [4] (setting [8]), 62%; in experiment [4] (at 50.0 µM), 28.9%. Further, the growth inhibition in experiment [5] (setting [7]) is 36%; in experiment [5] (setting [8]), 97% (active); in experiment [5] (at 50.0 µM), 92% (active); in experiment [6] (setting [7]), 51%; in experiment [6] (setting [8]), 96% (active); in experiment [6] (at 50.0 µM) it was 86.9% (active).

Take `CCCCCCCCCC(=O)CC(=O)c1c(O)cccc1O`: the growth inhibition in experiment [1] (setting [7]) was 33%; in experiment [1] (setting [8]), 83% (active); in experiment [1] (at 50.0 µM) it was 86% (active); in experiment [2] (setting [7]), 20%; in experiment [2] (setting [8]), 92% (active); in experiment [2] (at 50.0 µM), 90.3% (active). For the same compound, the growth inhibition in experiment [3] (setting [7]) is 52%; in experiment [3] (setting [8]), 96% (active); in experiment [3] (at 50.0 µM), 90.5% (active); in experiment [4] (setting [7]), 22%; in experiment [4] (setting [8]) it was 83% (active); in experiment [4] (at 50.0 µM) it was 88.9% (active). Moreover, the growth inhibition is 42% in experiment [5] (setting [7]); 94% (active) in experiment [5] (setting [8]); 87.3% (active) in experiment [5] (at 50.0 µM); 40% in experiment [6] (setting [7]); 95% (active) in experiment [6] (setting [8]); 86.2% (active) in experiment [6] (at 50.0 µM).

On to `C/C(=N/NC(N)=O)c1ccc(Cl)s1`, for which the growth inhibition in experiment [1] (setting [7]) was 0%; in experiment [1] (setting [8]), -1%; in experiment [1] (at 50.0 µM), 12.9%; in experiment [2] (setting [7]) it was 23%; in experiment [2] (setting [8]), -3%; in experiment [2] (at 50.0 µM), 5%. Besides, the growth inhibition in experiment [3] (setting [7]) was -1%; in experiment [3] (setting [8]) it was 0%; in experiment [3] (at 50.0 µM), -4.35%; in experiment [4] (setting [7]) it was -8%; in experiment [4] (setting [8]), -3%; in experiment [4] (at 50.0 µM), 52.9%. Besides, the growth inhibition in experiment [5] (setting [7]) is -2%; in experiment [5] (setting [8]), -7%; in experiment [5] (at 50.0 µM), 9.4%; in experiment [6] (setting [7]), -5%; in experiment [6] (setting [8]), -1%; in experiment [6] (at 50.0 µM) it was 1.6%.

Consider `COc1ccc(N=NC(C(=O)c2ccccc2)C(=O)c2ccccc2)cc1`, for which the growth inhibition in experiment [1] (setting [7]) is 29%; in experiment [1] (setting [8]) it was 96% (active); in experiment [1] (at 50.0 µM) it was 92.3% (active); in experiment [2] (setting [7]), -1%; in experiment [2] (setting [8]) it was 94% (active); in experiment [2] (at 50.0 µM), 93.2% (active). Further, the growth inhibition in experiment [3] (setting [7]) is 20%; in experiment [3] (setting [8]), 94% (active); in experiment [3] (at 50.0 µM), 92.4% (active); in experiment [4] (setting [7]) it was 6%; in experiment [4] (setting [8]) it was 95% (active); in experiment [4] (at 50.0 µM) it was 88.7% (active). In addition, the growth inhibition in experiment [5] (setting [7]) was -3%; in experiment [5] (setting [8]), 97% (active); in experiment [5] (at 50.0 µM), 91.2% (active); in experiment [6] (setting [7]), -18%; in experiment [6] (setting [8]), 97% (active); in experiment [6] (at 50.0 µM), 91.2% (active).
